PubChem BioAssay AID488857 (Sanford-Burnham Center for Chemical Genomics, 2010)
Out of some 1,400 compounds screened, about 560 (40%) were called active. So high a share suggests a set chosen from earlier hits. Some of the results follow. Values without a mark were called inactive.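 Rule for the calls: active = mean inhibition over duplicate tests at 10 µM above 50%; inactive = the rest.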

assay: ASC/caspase-1 reporter retest in S. cerevisiae at one dose, specificity check for NALP1 project (AID 488857); conditions: S. cerevisiae ASC/Caspase-1, beta-galactosidase luminescence, 24 h; at 10 µM; hits give high values

Row | SMILES | inhibition
1 | Cc1ccc(C(=O)Nc2ccc3nc(C)sc3c2)s1 | 87.8% (active)
2 | CC(C)C(NS(=O)(=O)c1ccc2c(c1)oc(=O)n2C)C(=O)N1CCN(C2CCCCC2)CC1 (centres undefined) | 34.7%
3 | CC1=CCC2C(=O)N(Cc3ccccc3)C(=O)C2C1 (centres undefined) | 33.4%
4 | Cc1ccc(N/C=C/C(=O)C(C)(C)C)c(O)c1 | 34.2%
5 | Cc1sc2nc(SCC(=O)NCc3ccco3)n(Cc3ccccc3)c(=O)c2c1C | 23.5%
6 | COc1ccc(-c2csc3ncnc(Oc4cccc5ccc(C)nc45)c23)cc1 | 71.4% (active)
7 | COC(=O)c1cc(OC)c(OC)cc1NC(=S)N1CCN(c2ccccc2)CC1 | 39.1%
8 | CCOCCCn1c(=NC(C)=O)c(C(=O)OCC)cc2c(=O)n3ccccc3nc21 | 19.2%
9 | Cc1cc(C(=O)COC(=O)c2ccc[nH]c2=O)c(C)n1-c1ccccc1 | 57.5% (active)
10 | O=C(CN1CCSC1=NCc1ccccc1)c1ccc(Cl)c(Cl)c1 | 61% (active)
11 | Cc1cccc(C)c1C(OCCN(C)C)C1CCCCC1 (centres undefined) | 35.5%
12 | O=C(COC(=O)c1cccs1)Nc1nc(-c2ccccc2)cs1 | 48.2%
13 | CN(C)CCN(C(=O)/C=C/c1cccs1)c1nc2c(F)cc(F)cc2s1 | 65.1% (active)
14 | Cc1ccccc1-c1ccc(C(=O)Nc2cccc(F)c2)o1 | 56.5% (active)
15 | CN(c1ccccc1)c1ccc(/C=C/[N+](=O)[O-])cc1 | 96.7% (active)
16 | O=S(=O)(Cc1cc(Sc2ccccc2)nc(-c2ccccc2)n1)c1ccccc1 | 33.7%
17 | COc1ccc(/C=C2\SC(N3CCc4ccccc4C3)=NC2=O)cc1 | 76.5% (active)
18 | Cc1cccc(C)c1NC(=O)C(Cl)C(=O)c1ccccc1 (centres undefined) | 2.6%
19 | COc1ccc(/C=C2/CCc3ccccc3C2=O)cc1OC | 61.4% (active)
20 | Cc1cccc(NCc2nc3ccccc3n2C)c1 | 74% (active)
21 | O=C(CON=C1c2ccccc2-c2ccccc21)NC12CC3CC(CC(C3)C1)C2 | 33%
22 | CC1=CC2=NC(=O)/C(=C\c3cccn3CCOc3cccc(C)c3)C(=N)N2O1 | 85.1% (active)

Row | SMILES | inhibition
23 | COc1ccc(-c2noc(CCC(=O)N3CCC(C)CC3)n2)cc1 | 47.6%
24 | COc1ccc(/C=N/N2CCOCC2)cc1COc1ccc(Cl)cc1 | 61% (active)
25 | Cc1ccc(CSCCNC(=O)CSCc2ccc([N+](=O)[O-])cc2)cc1 | 68.6% (active)
26 | CC(C)CN=Cc1c(O)c([N+](=O)[O-])cc2oc3c(c12)CCCC3 | 28.2%
27 | Cn1cc(S(=O)(=O)N2CCN(c3cccc(C(F)(F)F)c3)CC2)c(=O)n(C)c1=O | 33.4%
28 | CCCc1cc(C(=O)O)c2ccccc2n1 | 39.6%
29 | Cc1cc(C)c(NC(=O)/C(=C/c2ccccc2)c2ccccc2)c(C)c1 | 31.6%
30 | COCCNC(=O)c1ccc(C)c(S(=O)(=O)Nc2ccc(C)cc2)c1 | 27.9%
31 | CCN(CC)C1CC(=O)N(c2cccc(C)c2)C1=O (centres undefined) | 58% (active)
32 | Oc1c(CN2CCCCC2)cc(Br)c2cccnc12 | 49%
33 | CNc1nc(SCc2ccccc2Cl)nc2c1CCCC2 | 97.2% (active)
34 | CC1CCCCC1NC(=O)/C(C#N)=C/c1ccccc1F (centres undefined) | 74.2% (active)
35 | Fc1ccc(Nc2nc(Oc3ccccc3F)nc(N3CCCC3)n2)cc1 | 41.3%
36 | Cc1c([N+](=O)[O-])c(C(=O)Nc2ccc3c(c2)OCCO3)nn1C | 24.6%
37 | Cc1cs/c(=N\N=C\c2ccccc2)n1Cc1ccco1 | 54.1% (active)
38 | O=C(Oc1ccc(/C=N/NC(=O)c2ccccc2O)cc1)c1ccccc1 | 34.4%
39 | Clc1ccc(Cn2c(/C=C/c3ccco3)nc3ccccc32)cc1 | 46.5%
40 | NNC(=S)NCc1cccnc1 | 37.2%
41 | Fc1ccc(N2CCN(Cc3cnc(Oc4ccc(Br)cc4)s3)CC2)cc1 | 14.7%
42 | O=C(CCC1CCCCC1)N1CCN(Cc2ccc3c(c2)OCO3)CC1 | 67% (active)
43 | CCOC(=O)c1nc(C)sc1-c1ccnn1S(=O)(=O)c1ccc(C)cc1 | 45.4%
44 | FC(F)Oc1ccc(/C=N/c2c(-c3ccc(OC(F)F)cc3)nc3n2CCS3)cc1 | 47.1%

Row | SMILES | inhibition
45 | CC1(C)NC(=O)N(CCCCOc2ccc3ccccc3c2Cl)C1=O | 48.8%
46 | C/C(=N\NC(=O)c1c[nH]c2ccccc12)c1ccco1 | 40.6%
47 | O=C(OC1CCOC1=O)c1cc(-c2ccc(Br)cc2)nc2ccccc12 (centres undefined) | 46.6%
48 | CN(C)c1ccc(N/C=C/C(=O)c2ccccc2)cc1 | 62.9% (active)
49 | Cc1c(C)c2cc(Cl)c(O)c(CN3CCCCC3)c2oc1=O | 35.6%
50 | Cc1cc(Br)ccc1OCCn1ccnc1 | 59.4% (active)
51 | Cc1ccc(C)c(NC(=O)c2ccc(OC(=O)c3ccco3)cc2)c1 | 35.5%
52 | O=C(/C=C/c1ccc2c(c1)OCCCO2)c1ccccc1O | 61.2% (active)
53 | O=C(Nc1nc(-c2ccccn2)cs1)c1ccc(Cl)s1 | 46.2%
54 | C#C[C@]1(O)CC[C@H]2[C@@H]3CCC4=C(CCC(=O)C4)[C@H]3CC[C@@]21C | 61.3% (active)
55 | COc1ccc(OCCCC(=O)Oc2ccc(OC)cc2)cc1 | 50.5% (active)
56 | c1ccc2c(Nc3nc(N4CCOCC4)c4ccccc4n3)cccc2c1 | 95% (active)
57 | CCN(CC)c1ccc(NC(=O)Cn2cc3c(n2)CCC(C)C3)c(C)c1 (centres undefined) | 51.1% (active)
58 | CCN1CCN(Cc2cccc(Oc3ccccc3)c2)CC1 | 40%
59 | CCOC(=O)C1CCCCN1Cc1cccc(F)c1 (centres undefined) | 27.4%
60 | Cc1cc(N/N=C/c2cccc(Cl)c2)nc(NCc2ccccc2)n1 | 55.9% (active)
61 | CC(NC(=O)/C(C#N)=C/c1ccc([N+](=O)[O-])o1)c1ccccc1 (centres undefined) | 36.7%
62 | N#CCc1c(C#N)c(N)nc(N2CCN(Cc3ccc4c(c3)OCO4)CC2)c1C#N | 37.5%
63 | Cc1c(Cl)cccc1NC(=O)c1cccc(OC(F)F)c1 | 68.8% (active)
64 | O=C(CNC(c1ccccc1)c1ccccc1)Nc1c(F)cccc1F | 39.8%
